Our source for the log2 fold change values is the supplement of paper PMC12819154, “High-throughput peptide-centric local stability assay extends protein–ligand identification to membrane proteins, tissues and bacteria” (Nature Structural & Molecular Biology, 2025).
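Note: lysate desalted by size exclusion to strip endogenous ATP, peptide intensities built from DIA-NN precursor signals, and peptides missing any value discarded before comparison.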

Compound in the assay: Nc1ncnc2c1ncn2[C@@H]1O[C@H](COP(=O)(O)OP(=O)(O)OP(=O)(O)O)[C@@H](O)[C@H]1O [adenosine 5'-triphosphate]
The assay is described as follows: log2 fold change of tryptic peptide abundance, ligand vs vehicle (limited proteolysis) (log2 ratio); higher = more trypsin-susceptible (destabilized). As to conditions: ligand concentration: 5 mM; sample: E. coli desalted lysate; replicate design: treated before aliquoting. The method, then:
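HT-PELSA: desalted E. coli K-12 BW25113 lysate (with 12 mM MgCl2) incubated with 5 mM ATP (pH 7) or water for 30 min at 25 C, then a 4 min trypsin pulse at 22 C. Peptides were quantified by DIA-MS (4 replicates). Value is the peptide log2 fold change (treated/control); negative = stabilized. Scale: negative = ligand-stabilized region.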
As to “UniProt P76938 (peptide sequence: RVHAQVMDYLTNGIPERPAR, peptide start residue: 137)”, the log2 fold change worked out at 0.412.
For “UniProt P77279 (peptide sequence: NIAELSGGEK, peptide start residue: 134)”, the log2 fold change was -0.683.
The result for “UniProt P21514 (peptide sequence: NPIPVTPEAR, peptide start residue: 237)” reads -2.06.
The result for “UniProt P27833 (peptide sequence: LCGDGGFTR, peptide start residue: 26)” reads -0.494; that for “UniProt P0AFZ1 (peptide sequence: NELEDLLEK, peptide start residue: 6)”, 0.67; that for “UniProt P03813 (peptide sequence: YTMEQDFYR, peptide start residue: 127)”, -0.699.
The result for “UniProt P77272 (peptide sequence: LRLGVHDSSLVDPNIK, peptide start residue: 33)” reads 0.714.
As for “UniProt P42632 (peptide sequence: IKALPTYR, peptide start residue: 593)”, the log2 fold change was found to be 0.596.
The result for “UniProt P0A9J4 (peptide sequence: HTEIDYINGFLLRR, peptide start residue: 254)” reads 0.895.
The result for “UniProt P32053 (peptide sequence: AFEKPQKK, peptide start residue: 202)” reads -0.721.
The result for “UniProt P08997 (peptide sequence: TLSNGKPVTK, peptide start residue: 467)” reads -0.591; that for “UniProt P07109 (peptide sequence: YGEHEVLK, peptide start residue: 15)”, -1.13.
For “UniProt P45522 (peptide sequence: TLVTLGMHPHQAQR, peptide start residue: 530)”, the log2 fold change was 0.604.
The result for “UniProt P39274 (peptide sequence: FYINDKQGK, peptide start residue: 10)” reads 0.423; that for “UniProt P39280 (peptide sequence: IHSRLPIVIPAR, peptide start residue: 193)”, 1.51.
The result for “UniProt P25741 (peptide sequence: LSDVGVDTMK, peptide start residue: 84)” reads -0.922.
The result for “UniProt P0A8Y3 (peptide sequence: VVVLSNTNR, peptide start residue: 103)” reads 0.564.
In the case of “UniProt P77536 (peptide sequence: MVDELGHWEEWRDR, peptide start residue: 41)”, the log2 fold change is -0.517.
The result for “UniProt P23538 (peptide sequence: QVKIEDVPQEQR, peptide start residue: 278)” reads -2.56; that for “UniProt P00934 (peptide sequence: LYNLKDHNEQVSFAQAVTQGLGK, peptide start residue: 3)”, -1.05.
Consider “UniProt P07023 (peptide sequence: KVEHWFGDYAQR, peptide start residue: 345)”, for which the log2 fold change was found to be 0.528.
The result for “UniProt P08192 (peptide sequence: FQIVSESPR, peptide start residue: 290)” reads -0.913; that for “UniProt P25666 (peptide sequence: MHLFTIKK, peptide start residue: 171)”, -0.804; that for “UniProt P67910 (peptide sequence: YFNVYGPR, peptide start residue: 167)”, -0.736.
In the case of “UniProt P00887 (peptide sequence: YPVTPGVATHVTDSRR, peptide start residue: 25)”, the log2 fold change was -0.488.
The result for “UniProt P0A6B4 (peptide sequence: QLAIFNTFCEGKPGQR, peptide start residue: 174)” reads 0.707; that for “UniProt P08373 (peptide sequence: VNGNAGSFFKNPVVSAETAK, peptide start residue: 223)”, 0.267; that for “UniProt P77485 (peptide sequence: GTVAVTSDAR, peptide start residue: 461)”, -0.644.
The result for “UniProt P04994 (peptide sequence: TGAALHDILHVLK, peptide start residue: 149)” reads 0.643; that for “UniProt P61887 (peptide sequence: FGVVEFDDNFR, peptide start residue: 143)”, -0.44.
As to “UniProt P10121 (peptide sequence: KRGFFSWLGFGQK, peptide start residue: 6)”, the log2 fold change amounted to 0.814.
